# Assay results from the supplement of paper PMC9588786.
# Where a name gives a salt, the structure may show the parent alone. ± gives the standard deviation of the averaged measurements.
# System: HT-1080
# Test: relative cell viability with RSL3 co-treatment (fraction of control); higher = stronger protection from RSL3-induced ferroptosis (higher viability)
# Details: 10 µM
# 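Further: viability read as CCK-8 absorbance at 450 nm in cells co-exposed to the GPX4 inhibitor RSL3, relative to a 0.01% DMSO vehicle control.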
smiles,measurement,value
O=C(NC1CCNCC1)c1n[nH]cc1NC(=O)c1c(Cl)cccc1Cl,relative cell viability,0.56 ± 0.18
CCn1c(=O)c(-c2ccc(-c3cncs3)cc2Cl)cc2cnc(Nc3ccc(N4CCN(C)CC4)cc3)nc21,relative cell viability,0.833 ± 0.032
Cc1cc(F)c(Nc2ncnc3cc(OCc4ccccc4)ccc23)cc1O,relative cell viability,0.797 ± 0.021
N#CC[C@H](C1CCCC1)n1cc(-c2ncnc3[nH]ccc23)cn1,relative cell viability,0.897 ± 0.083
O=C(Nc1cccnc1)c1cc(-c2ccnc(F)c2)ccc1OCc1ccccc1,relative cell viability,0.627 ± 0.06
C#Cc1cccc(Nc2ncnc3cc(OC)c(OCCCCCCC(=O)NO)cc23)c1,relative cell viability,0.793 ± 0.046
Cc1cc2c(F)c(Oc3ncnn4cc(OC[C@@H](C)O)c(C)c34)ccc2[nH]1,relative cell viability,0.753 ± 0.078
CN1CC[C@H](c2c(O)cc(O)c3c(=O)cc(-c4ccccc4Cl)oc23)[C@H](O)C1 [Flavopiridol (Alvocidib)],relative cell viability,0.49 ± 0.13
CNC(=O)c1cc(COc2nnc(Nc3ccc(Cl)cc3)c3ccoc23)ccn1 [Telatinib],relative cell viability,0.623 ± 0.057
CNC(=O)c1ccc(C)c(-n2c(C)cc(OCc3ccc(F)cc3F)c(Br)c2=O)c1,relative cell viability,0.747 ± 0.067
COc1cc(Nc2ncc3c(n2)-c2ccc(Cl)cc2C(c2c(F)cccc2OC)=NC3)ccc1C(=O)O [Alisertib (MLN8237)],relative cell viability,0.39 ± 0.18
COc1cc2nccc(Oc3ccc(NC(=O)C4(C(=O)Nc5ccc(F)cc5)CC4)cc3)c2cc1OC,relative cell viability,0.7 ± 0.21
O=C(Nc1cccc(Nc2ncc(Br)c(NCCc3cnc[nH]3)n2)c1)N1CCCC1,relative cell viability,0.743 ± 0.04
O=C(O)c1ccc(Nc2ncc3c(n2)-c2ccc(Cl)cc2C(c2c(F)cccc2F)=NC3)cc1,relative cell viability,0.433 ± 0.045
CCc1cccc(CC)c1NC(=O)N1Cc2[nH]nc(NC(=O)c3ccc(N4CCN(C)CC4)cc3)c2C1,relative cell viability,0.53 ± 0.087
CNC(=O)c1cc(Oc2ccc(NC(=O)Nc3cc(C(C)(C)C)nn3-c3ccc4ncccc4c3)c(F)c2)ccn1 [Rebastinib (DCC-2036)],relative cell viability,0.3 ± 0.085
Cc1ccc(NC(=O)c2ccc(CN3CCN(C)CC3)cc2)cc1Nc1nccc(-c2cccnc2)n1 [Imatinib Mesylate (STI571)],relative cell viability,0.733 ± 0.17
COc1cc(Nc2ncc(F)c(Nc3ccc4c(n3)NC(=O)C(C)(C)O4)n2)cc(OC)c1OC [R406 (free base)],relative cell viability,0.79 ± 0.02
CC[C@@](C)(Nc1ccnc(-c2c[nH]c3ncccc23)n1)C(=O)NCC(F)(F)F [Decernotinib (VX-509)],relative cell viability,0.823 ± 0.042
"CN1CCN(c2ccc3nc(-c4c(N)c5c(F)cccc5[nH]c4=O)[nH]c3c2)CC1 [Dovitinib (TKI-258, CHIR-258)]",relative cell viability,0.827 ± 0.1
CN(C)S(=O)(=O)c1ccc2c(c1)/C(=C/c1cc3c([nH]1)CCCC3)C(=O)N2,relative cell viability,0.727 ± 0.081
CCCCCCCCc1ccc(CCC(N)(CO)CO)cc1 [Fingolimod (FTY720) HCl],relative cell viability,0.253 ± 0.1
NCC(=O)Nc1ccc(-n2nc(C(F)(F)F)cc2-c2ccc3c(ccc4ccccc43)c2)cc1,relative cell viability,0.06 ± 0.056
O=C(Nc1cc(C(F)(F)F)cc(C(F)(F)F)c1)c1cc(Cl)ccc1O,relative cell viability,0.537 ± 0.06
Cc1c(NC(=O)OC[C@@H]2COCCN2)cn2ncnc(Nc3ccc4c(cnn4Cc4cccc(F)c4)c3)c12,relative cell viability,0.793 ± 0.023
Oc1c(F)cc(-c2cnccc2-c2ccc(N3CCOCC3)cc2)cc1F,relative cell viability,0.757 ± 0.072
CCC[C@H](NC(=O)/C(C#N)=C/c1cccc(Br)n1)c1ccccc1 [Degrasyn (WP1130)],relative cell viability,0.793 ± 0.064
